# Laboratory results: the supplement of paper PMC4022240
# ± gives the standard deviation.
# T1: HaloTag-ATRX ADD domain (163-292)
# T1 chain: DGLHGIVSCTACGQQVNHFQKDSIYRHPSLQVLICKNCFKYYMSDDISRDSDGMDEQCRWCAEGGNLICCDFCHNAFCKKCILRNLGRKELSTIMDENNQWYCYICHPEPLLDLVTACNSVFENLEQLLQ
# Legend:
# Assay in all cases: peptide microarray binding signal (635 nm), min-max normalized on array (fraction of array maximum); higher = stronger binding
# Settings in all cases: peptide region: H2B 17-29
# [1] = biological target: T1, HaloTag-ATRX ADD domain (163-292)
# Procedure: (§1)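 Histone 13-mer peptides were synthesized as cellulose conjugates with a C-terminal 20-atom PEG linker and printed in triplicate on nitrocellulose. The sequence given is the unmodified backbone; PTMs (Kme1/2/3, Kac, Sph/Tph, Rme/Rme2a/Rme2s, Rcit) are listed in the label and the 'peptide modifications' condition. Slides were probed at 4 °C for 1 h with biotin-labelled (HQ)5-HaloTag reader fusions (ATRX-ADD, ING2-PHD) then streptavidin-Alexa647, or with rabbit histone antibodies then anti-rabbit Alexa647. The mean 635 nm signal of the triplicate spots was scaled 0-1 between the lowest and highest values on each array.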
# [2] = biological target: HaloTag-ING2 PHD (mouse Ing2 200-280)
# Procedure: as §1
# [3] = biological target: anti-H3K4me3 antibody ab8580
# Procedure: as §1
# [4] = biological target: anti-H3K9me3 antibody ab8898
# Procedure: as §1
# [5] = peptide modifications: H2BK20ac H2BK28ac, binder concentration: 1:2,000 dilution
# [6] = peptide modifications: H2BK20ac H2BK28ac, binder concentration: 1:10,000 dilution
# [7] = peptide modifications: H2BK20ac H2BK24ac H2BK28ac, binder concentration: 1:2,000 dilution
# [8] = peptide modifications: H2BK20ac H2BK24ac H2BK28ac, binder concentration: 1:10,000 dilution
# [9] = peptide modifications: H2BK20ac H2BK23ac H2BK27ac H2BK28ac, binder concentration: 1:2,000 dilution
# [10] = peptide modifications: H2BK20ac H2BK23ac H2BK27ac H2BK28ac, binder concentration: 1:10,000 dilution
# [11] = peptide modifications: H2BK23ac H2BK24ac H2BK27ac H2BK28ac, binder concentration: 1:2,000 dilution
# [12] = peptide modifications: H2BK23ac H2BK24ac H2BK27ac H2BK28ac, binder concentration: 1:10,000 dilution
# [13] = peptide modifications: H2BK23ac H2BK24ac H2BK28ac, binder concentration: 1:2,000 dilution
# [14] = peptide modifications: H2BK23ac H2BK24ac H2BK28ac, binder concentration: 1:10,000 dilution
binder,measurement,setting,value
AVTKAQKKDGKKR [H2B 17-29 A V T Kac A Q K K D G K Kac R],peptide microarray binding signal,"[1]; peptide modifications: H2BK20ac H2BK28ac, binder concentration: 50 nM",0.00245 ± 3.9e-05
same,peptide microarray binding signal,"[1]; peptide modifications: H2BK20ac H2BK28ac, binder concentration: 500 nM",0.00848 ± 0.00061
same,peptide microarray binding signal,"[2]; peptide modifications: H2BK20ac H2BK28ac, binder concentration: 10 nM",0.00328 ± 6.2e-05
same,peptide microarray binding signal,"[2]; peptide modifications: H2BK20ac H2BK28ac, binder concentration: 100 nM",0.00446 ± 0.00022
same,peptide microarray binding signal,[3]; [5],0.00126 ± 0.00023
same,peptide microarray binding signal,[3]; [6],0.000799 ± 8.3e-06
same,peptide microarray binding signal,[4]; [5],0.000393 ± 7.7e-06
same,peptide microarray binding signal,[4]; [6],0.000461
AVTKAQKKDGKKR [H2B 17-29 A V T Kac A Q K Kac D G K Kac R],peptide microarray binding signal,"[1]; peptide modifications: H2BK20ac H2BK24ac H2BK28ac, binder concentration: 50 nM",0.00815 ± 0.00023
same,peptide microarray binding signal,"[1]; peptide modifications: H2BK20ac H2BK24ac H2BK28ac, binder concentration: 500 nM",0.00795 ± 0.00026
same,peptide microarray binding signal,"[2]; peptide modifications: H2BK20ac H2BK24ac H2BK28ac, binder concentration: 10 nM",0.00853 ± 0.00032
same,peptide microarray binding signal,"[2]; peptide modifications: H2BK20ac H2BK24ac H2BK28ac, binder concentration: 100 nM",0.0068 ± 0.00034
same,peptide microarray binding signal,[3]; [7],0.00196 ± 0.00041
same,peptide microarray binding signal,[3]; [8],0.002054 ± 1.9e-05
same,peptide microarray binding signal,[4]; [7],0.0013 ± 0.00012
same,peptide microarray binding signal,[4]; [8],0.001614 ± 1.6e-05
AVTKAQKKDGKKR [H2B 17-29 A V T Kac A Q Kac K D G Kac Kac R],peptide microarray binding signal,"[1]; peptide modifications: H2BK20ac H2BK23ac H2BK27ac H2BK28ac, binder concentration: 50 nM",0.00414 ± 0.00019
same,peptide microarray binding signal,"[1]; peptide modifications: H2BK20ac H2BK23ac H2BK27ac H2BK28ac, binder concentration: 500 nM",0.00762 ± 0.00011
same,peptide microarray binding signal,"[2]; peptide modifications: H2BK20ac H2BK23ac H2BK27ac H2BK28ac, binder concentration: 10 nM",0.00913 ± 0.00015
same,peptide microarray binding signal,"[2]; peptide modifications: H2BK20ac H2BK23ac H2BK27ac H2BK28ac, binder concentration: 100 nM",0.0159 ± 0.00082
same,peptide microarray binding signal,[3]; [9],0.00168 ± 6.8e-05
same,peptide microarray binding signal,[3]; [10],0.0024 ± 4.3e-05
same,peptide microarray binding signal,[4]; [9],0.000861 ± 5.4e-05
same,peptide microarray binding signal,[4]; [10],0.000923 ± 9.6e-06
AVTKAQKKDGKKR [H2B 17-29 A V T K A Q Kac Kac D G Kac Kac R],peptide microarray binding signal,"[1]; peptide modifications: H2BK23ac H2BK24ac H2BK27ac H2BK28ac, binder concentration: 50 nM",0.00486 ± 0.00032
same,peptide microarray binding signal,"[1]; peptide modifications: H2BK23ac H2BK24ac H2BK27ac H2BK28ac, binder concentration: 500 nM",0.0102 ± 0.00019
same,peptide microarray binding signal,"[2]; peptide modifications: H2BK23ac H2BK24ac H2BK27ac H2BK28ac, binder concentration: 10 nM",0.00722 ± 0.00059
same,peptide microarray binding signal,"[2]; peptide modifications: H2BK23ac H2BK24ac H2BK27ac H2BK28ac, binder concentration: 100 nM",0.0164 ± 0.00086
same,peptide microarray binding signal,[3]; [11],0.00215 ± 0.00011
same,peptide microarray binding signal,[3]; [12],0.00205 ± 0.00011
same,peptide microarray binding signal,[4]; [11],0.00101 ± 6.9e-05
same,peptide microarray binding signal,[4]; [12],0.00138 ± 1.4e-05
AVTKAQKKDGKKR [H2B 17-29 A V T K A Q Kac Kac D G K Kac R],peptide microarray binding signal,"[1]; peptide modifications: H2BK23ac H2BK24ac H2BK28ac, binder concentration: 50 nM",0.0036 ± 3.9e-05
same,peptide microarray binding signal,"[1]; peptide modifications: H2BK23ac H2BK24ac H2BK28ac, binder concentration: 500 nM",0.00652 ± 0.00023
same,peptide microarray binding signal,"[2]; peptide modifications: H2BK23ac H2BK24ac H2BK28ac, binder concentration: 10 nM",0.00561 ± 8.2e-05
same,peptide microarray binding signal,"[2]; peptide modifications: H2BK23ac H2BK24ac H2BK28ac, binder concentration: 100 nM",0.00822 ± 0.00014
same,peptide microarray binding signal,[3]; [13],0.00143 ± 0.00012
same,peptide microarray binding signal,[3]; [14],0.00217 ± 0.00011
same,peptide microarray binding signal,[4]; [13],0.000544 ± 2.3e-05
same,peptide microarray binding signal,[4]; [14],0.00098 ± 1.7e-05
